Screening results deposited in PubChem by National Center for Advancing Translational Sciences (NCATS).
VACV Venus inh: inhibitors of vaccinia virus (Venus reporter). Vaccinia virus Venus reporter expression, fluorescence. Potency, µM (top dose mostly 36.5 µM), inactives show at the highest dose activity change, negative = inhibition, usual class: inhibitors. hit rate 0.46% among 330,000. AID 720580; calls by dose curve; tested in A549 cells; also: nearly all actives have a fitted effect of over 30% in size
HCV inhibitor: HCV inhibition; Huh7.5.1 HCVcc-Cre infection, luciferase reporter, 44 h; Potency, µM (doses to about 41.8 µM), without a hit: at the top dose activity change, negative = inhibition, hits mostly inhibitors; hit rate 3.4% among 340,000; AID 651820; active = well fitted inhibition curve with a large enough effect; inconclusive = small, poorly fitted or top-dose-only effect, or another doubt; inactive = no such curve, though single readings can be large or run the other way
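Reporter virus HCVcc-Cre (~0.5 moi) infects cells exposed to compound; seeding density 1,000 cells/well with 4 h settling beforehand. Luminescence, 15 sec read, taken 44 h post-infection following a 15 min RT substrate incubation.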
VACV mCherry inh: inhibitors of vaccinia virus infection (mCherry reporter signal). AID 720579. Potency, µM (titrated, usually from 36.5 µM), for the others: top-dose activity change, negative = inhibition, usual class: inhibitors. Vaccinia virus mCherry reporter infection, fluorescence. hit rate 0.63% among 310,000; calls by dose curve; tested in A549 cells; also: nearly all actives have a fitted effect of over 35% in size
* marks the source's active call; other numbers are inactive results; i = inactive; ? = inconclusive; . = not tested or not shown; [ ] = another dose, or the depositor's remark. The list is not random: actives were taken first. Their share in the collection is about 3.3%. % is scaled to controls: 0 for no effect and ±100 for the full control effect; potency is read from the fitted curve at half-maximal effect.

SMILES | VACV Venus inh | HCV inhibitor | VACV mCherry inh
CC(C)C[C@H](NC(=O)OC(C)(C)C)C(=O)N1CCC(C(=O)N[C@@H](Cc2c[nH]c3ccccc23)C(=O)O)CC1 | -0.6% | -8.1% | -6.2%
COc1cc(OC)c(OC)cc1CN1CCOc2ccc(CN3CCN(C(C)=O)CC3)cc2C1 | -9.9% | . | -14.9%
Cc1cc(C)cc(-n2c(C)cc(/C=N/NC(=O)c3cccc([N+](=O)[O-])c3C)c2C)c1 | ? | 3.98µM* | .
CCCCCCNC(=O)O[C@H]1Cn2c(=O)ccc(=O)n2[C@@H]2CN(S(=O)(=O)c3ccc(C)cc3)C[C@]12O | 10µM* | . | ?
Cc1ccc(C(=O)Nc2nc3ccc(S(=O)(=O)N4CCCC4)cc3s2)cc1 | -1.7% | . | 0.7%
C=CCn1c(SCC(=O)NCCO)nc2sc(C)c(C)c2c1=O | -11.8% | -4.3% | -13.3%
CN(CC(=O)Nc1ccccc1Br)C(=O)CN1CCN(Cc2cccc(Cl)c2)CC1 | -13.6% | ? | -6.9%
COc1ccc(NC(=S)N(CCC(C)C)C2CCN(C(C)C)CC2)cc1Cl | -22.2% | 3.98µM* | -20.7%
CCOC(=O)c1ccc(-n2c(C)ccc2C)cc1 | -9.5% | 32.3% | i
CCOC(=O)C(Cc1ccccc1)C(=O)NCc1ccccc1 (stereo not drawn) | -13.0% | 12.2% | -10.3%
Cc1[nH]c2ccccc2c1/C=N/NC(=O)c1cccc(Br)c1 | -7.9% | -22.6% | -21.0%
CSc1ccc(S(=O)(=O)NCC(=O)OCC(=O)N2CCCC2=O)cc1[N+](=O)[O-] | -16.2% | 4.7% | -15.0%
Cc1ccc(C(=O)NC2CCN(Cc3ccccc3)CC2)cc1S(=O)(=O)N1CCOCC1 | -22.2% | ? | -21.6%
O=C(NNc1c2ccccc2nc2ccccc12)C12CC3CC(CC(C3)C1)C2 | -2.7% | 7.8% | -23.2%
CCCS(=O)(=O)NCc1c(C)ncc2c1CCN(C(=O)/C=C/c1ccccc1)C2 | -7.1% | . | -15.7%
COc1ccc(S(=O)(=O)N2CCCCC2)cc1-n1cnnn1 | 1.4% | 18.5% | 6.1%
COc1cccc(CNC(=O)c2c(OC)cc(=O)n3c2CCN(C(=O)c2cc(C)ccc2C)CC3)c1 | 0.0% | . | -1.3%
CCn1c2ccccc2c2cc(C#N)c(N)nc21 | . | 12.6µM* | .
CCc1cc2c(N3CCCCC3)ncnc2s1 | -22.1% | 11.2µM* | .
COc1ccc(NC(=O)CSc2oc(-c3cccs3)nc2S(=O)(=O)c2ccc(Br)cc2)c(OC)c1 | 1.0% | . | -13.5%
CCN(CC)CCCNC(=O)c1ccc2c(=O)n(CCc3ccccc3)c(=O)[nH]c2c1 | -7.2% | . | -0.6%
CCc1ccc(OCC(O)CN2CCCC2)cc1 (stereo not drawn) | -9.5% | -16.8% | i
Cc1cccc(CNC(=O)CN2C(=O)CSc3c2c(C)nn3-c2ccccc2)c1 | -9.8% | . | 23.3%
CCc1nnc(NC(=O)CN2C(=O)N(C)C3(CCCCC3)C2=O)s1 | -22.0% | 32.7% | -17.2%
Cc1ccc(S(=O)(=O)N2CCCCC2)cc1NC(=O)c1cncc(Br)c1 | -27.5% | -21.1% | -29.0%
SMILES | VACV Venus inh | HCV inhibitor | VACV mCherry inh
CN(C)N(C(=O)c1cc(-c2cccs2)nn1-c1ccccc1)C1CCS(=O)(=O)C1 (stereo not drawn) | . | -22.4% | .
CC(C)CCNC(=O)c1cc2cc(S(=O)(=O)N3CCCCC3)ccc2n1C | -15.0% | . | -11.6%
C=C1C=C(C)n2ncc(C(=O)Nc3ccccc3C(=O)OC)c2N1 | -15.2% | . | -11.2%
O=C(C(=O)N1CCCN(Cc2ccc(F)cc2)CC1)c1ccccc1 | 11.0% | . | -7.2%
Cc1ccc(CN2CCSc3ccc(C(=O)NC4CCN(Cc5ccccc5)CC4)cc32)cc1 | -18.6% | 8.91µM* | -14.7%
COc1ccc(CNc2cc(C)nc3ccc(OC)cc23)cc1 | -10.5% | 14.1µM* | -23.0%
C#CCN(C1CCCC1)S(=O)(=O)C=C | -70.1% | . | ?
O=C(O)CC1c2ccccc2CCN1S(=O)(=O)c1ccccc1 (stereo not drawn) | -3.2%[7.34 µM] | 15.8% | i[7.34 µM]
COc1ccc(CNC(=O)c2c(C)oc3c2C(=O)c2ccccc2C3=O)cc1 | 8.91µM* | 3.6%[8.37 µM] | 7.08µM*
C=CCn1c(SCC(=O)Nc2cc3oc4ccccc4c3cc2OC)nnc1-c1cnccn1 | . | 12.6µM* | .
O=c1[nH]c(-c2cccnc2)nc2sc(-c3ccccc3)cc12 | . | -11.9% | .
C/C(=N\Nc1cc(N2CCCCC2)nc(C)n1)c1ccc(Br)cc1 | . | 11.2µM* | .
